Assay outcomes as filed in PubChem.
Rev-erbA mod: Rev-erb alpha (human) modulation | P20393 | Rev-erbα–FITC-DNA binding, fluorescence polarization, 90 min | activity, % at 10 µM | 370,000 tested, 0.79% active | AID 1259318;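 active = activity above about 14%, limit read from the data; passing the limit was not always enough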;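 note: 0% = DMSO wells with 35 nM protein and 100% = DMSO wells with 750 nM protein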
Target sequence (P20393 whole entry, looked up): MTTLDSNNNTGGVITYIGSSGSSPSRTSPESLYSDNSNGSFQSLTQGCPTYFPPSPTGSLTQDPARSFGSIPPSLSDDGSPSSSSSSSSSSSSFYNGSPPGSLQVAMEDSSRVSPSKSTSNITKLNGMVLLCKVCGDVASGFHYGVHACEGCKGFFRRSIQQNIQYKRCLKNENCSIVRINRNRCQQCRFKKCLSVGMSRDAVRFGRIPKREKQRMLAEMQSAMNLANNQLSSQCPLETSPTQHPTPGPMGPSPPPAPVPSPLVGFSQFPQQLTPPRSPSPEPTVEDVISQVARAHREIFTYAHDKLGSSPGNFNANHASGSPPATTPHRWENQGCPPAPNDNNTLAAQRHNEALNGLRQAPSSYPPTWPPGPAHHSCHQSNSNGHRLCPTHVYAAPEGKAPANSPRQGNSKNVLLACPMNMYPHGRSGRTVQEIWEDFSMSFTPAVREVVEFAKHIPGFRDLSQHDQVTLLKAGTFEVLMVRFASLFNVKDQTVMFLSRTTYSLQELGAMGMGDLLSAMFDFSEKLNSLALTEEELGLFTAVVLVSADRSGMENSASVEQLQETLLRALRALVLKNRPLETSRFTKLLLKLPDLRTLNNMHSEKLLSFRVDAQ
KLK7 zymogen act: proKLK7 (human) activation, primary screen; P49862; purified proKLK7, EDANS-DABCYL substrate fluorescence; 100% is mature enzyme control, 0% vehicle; activation, % at 7 µM; 370,000 tested, 0.9% active; AID 652039;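 active = activation above the mean of all tested compounds plus 3 SD, computed per campaign excluding outliers beyond control limits, cut at about 13% in these data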
PG9 Ab binder: binds the HIV-1 gp120 antibody PG9; TR-FRET gp120-PG9 antibody binding; inhibition, % at 6.7 µM; 360,000 tested, 0.43% active; AID 624416; in the data active = inhibition above about 8.5%
PP1 inh: blocks human PP1-alpha phosphatase, a PP5 counter-screen; P62136; 320,000 tested, 0.9% active; AID 2235; inhibition, % at 6.7 µM; purified PP1alpha, OMFP fluorescence;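 active = inhibition above the mean inhibition of all tested compounds plus 3 SD, computed separately for each screening campaign, cut at about 15% in these data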
JMJD2C inh: blocks human GASC-1 demethylase activity; Q9H3R0; GST-JMJD2C(1-420) H3K9me3 demethylation, DELFIA europium; inhibition, % at 2.35 µM; 330,000 tested, 0.069% active;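 active = more than half of a compound's replicate wells show inhibition beyond 50%, single wells judged on their own value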;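 note: signal counts dimethyl H3K9 product captured on neutravidin plate; 0% = median of DMSO wells and 100% = 0.3 times that DMSO median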
PP5 primary: PP5 (human) phosphatase inhibition; P53041; purified PP5c, OMFP substrate fluorescence; inhibition, % at 6.7 µM; 320,000 tested, 0.18% active;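 active = inhibition above the campaign's mean inhibition across all tested compounds plus 3 SD, cut at about 9.5% in these data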;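 note: 0% = DMSO only and 100% = 100 µM cantharidin control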
PG9 binder conf: confirmation of small molecules binding HIV-1 gp120 antibody PG9; inhibition, % at 6.7 µM; TR-FRET PG9 antibody binding, biochemical; shares compounds with PG9 Ab binder; 1,500 tested, 90% active; in the data active = inhibition above about 9%
PGV04 counter: PGV04 control antibody binding, counter-screen | shares compounds with PG9 Ab binder | TR-FRET PGV04 antibody-gp120 binding, biochemical | inhibition, % at 6.7 µM | 1,500 tested, 95% active; in the data active = inhibition above about 9.5%
Numbers without * were called inactive; x = no result given. Only some compounds are listed: those with a hit (about 2.8% of all), similar ones and a draw of the others.

SMILES	Rev-erbA mod	KLK7 zymogen act	PG9 Ab binder	PP1 inh	JMJD2C inh	PP5 primary	PG9 binder conf	PGV04 counter
CCOC(=O)COc1cccc2c(=O)n(CC(=O)N3CCc4ccccc43)ccc12	15	0	14*	3	-18	4	21*	25*
COc1ccc(O)c(/C=C(\C#N)C(=O)Nc2cccnc2)c1	6	-4	24*	2	-2	0	13*	16*
COC(=O)c1ccc2nc(-c3cccc(Cl)c3)c(Cc3ccccc3C(F)(F)F)n2c1	2	0	-1	x	x	x	x	x
O=C(CCn1c(=O)c2ccccc2n(Cc2ccccc2)c1=O)NCc1ccc2c(c1)OCO2	-2	0	13*	3	6	-1	24*	42*
CCc1ccccc1NC(=O)CNC(=O)CCc1nc2sc3c(c2c(=O)[nH]1)CCCC3	-9	1	19*	-1	-7	2	21*	38*
Cc1cc(-n2c(C)cc(C(=O)COc3ccc(Cl)cc3C(N)=O)c2C)no1	1	1	11*	x	11	x	21*	34*
CS(=O)(=O)c1ccc2nc(NC(=O)c3cc4ccccc4o3)sc2c1	-7	0	9.6*	-5	8	1	24*	33*
CCCCOc1cccc(C2/C(=C(\O)c3ccc4c(c3)OCCO4)C(=O)C(=O)N2CCN2CCOCC2)c1 (stereo not drawn)	0	0	10*	3	-25	0	18*	31*
CC1=NOC(=O)/C1=C\c1ccc(-c2ccccc2Br)o1	4	0	14*	x	-12	x	30*	54*
Cc1ccc(-n2c(=O)c3sccc3n(CC(=O)NCc3ccco3)c2=O)cc1F	0	0	9.4*	-3	2	2	12*	19*
N#Cc1cc2c(nc1SCC(=O)NCc1ccc3c(c1)OCO3)CCCCC2	11	0	14*	1	0	-3	17*	26*
Nn1c(SCC(=O)NC2CCCCC2)nnc1-c1n[nH]c2c1CCC2	-3	0	x	x	x	x	x	x
O=C1C(=O)N(Cc2cccnc2)C(c2cccc(F)c2)/C1=C(/O)c1ccc2c(c1)OCO2 (stereo not drawn)	0	0	21*	-3	1	4	44*	52*
CCOC(=O)CNC(=O)CSc1nc(C(C)C)nc2c1cnn2-c1ccccc1	-1	0	8.6*	x	x	x	10*	15*
CCN(CC(=O)Nc1ccc(NC(C)=O)cc1)C(=O)CSc1ncnc2sc(C)c(C)c12	-5	0	11*	13	1	0	7	24*
COc1ccc(C(=O)Nc2nnc(Cc3ccc(OC)c(OC)c3)s2)cc1	3	0	9.5*	5	-5	0	11*	20*
CCCn1c(C)cc(-c2csc(N)n2)c1C	-5	0	-2	7	6	4	x	x
COc1ccc(C2CC(=O)C(c3ccc(Cl)c(Cl)c3)=CN2Cc2ccccc2)cc1 (stereo not drawn)	-7	-1	-1	x	x	x	x	x
O=C(Nc1ccc(F)cc1)OCc1cn(Cc2ccccc2Cl)nn1	-1	0	x	x	x	x	x	x
COC(=O)[C@]12C[C@H](CC(=O)NCC3CCCCC3)C(=O)N(CCc3ccc(OC)c(OC)c3)C1=C[C@H](C(C)C)O[C@@H]2C1CC1	1	0	x	x	x	x	x	x
COc1ccc(CNS(=O)(=O)c2cc3c(cc2Br)CC(C)N3C(C)=O)cc1 (stereo not drawn)	-8	0	x	x	x	x	x	x
CC(C)C1Cc2ccccc2-c2[nH]c(=S)[nH]c(=O)c21 (stereo not drawn)	5	0	30*	-5	-4	1	4	6
COC(=O)[C@]12C[C@H](CC(=O)NCCC(C)C)C(=O)N(Cc3ccco3)C1=C[C@H](C1CCCC1)O[C@@H]2C	-1	0	x	x	x	x	x	x
O=c1cc(-c2ccc(O)cc2)oc2c(C3O[C@H](CO)[C@@H](O)[C@H](O)[C@H]3O)c(O)cc(O)c12 (stereo partly drawn)	-3	0	-2	-2	x	-1	x	x
CNC(C)[C@@H]1CC[C@@H](N)[C@@H](O[C@@H]2[C@H](O)[C@@H](O[C@@H]3OC[C@](C)(O)[C@H](NC)[C@H]3O)[C@H](N)C[C@@H]2N)O1 (stereo partly drawn)	-2	x	x	x	x	x	x	x
SMILES	Rev-erbA mod	KLK7 zymogen act	PG9 Ab binder	PP1 inh	JMJD2C inh	PP5 primary	PG9 binder conf	PGV04 counter
O=C(O)Cc1ccc2sc(-c3ccccc3)nc2c1	0	0	9.0*	1	2	2	11*	17*
O=C(CCN1C(=O)/C(=C/c2ccc(Cl)cc2)SC1=S)Nc1cccc(C(=O)O)c1	3	0	0	-1	-1	-1	x	x
C=CCN1C(=O)[C@H](CC(=O)NCCCCc2ccccc2)[C@@]2(C(=O)OCC)CCCC=C12	0	1	x	x	x	x	x	x
CC1OC2CC(=O)OC2C2=C1C(=O)c1c(O)cccc1C2=O (stereo not drawn)	-14	2	15*	x	x	x	14*	17*
CCCCNc1ccc(C(CC(N)=O)NC(=O)Cc2ccc(Br)cc2)cc1[N+](=O)[O-] (stereo not drawn)	-2	0	0	6	-4	1	x	x
CCC1(CC)Cc2ccccc2-c2[nH]c(=S)[nH]c(=O)c21	-3	0	17*	-4	2	2	4	9
CC(OC(=O)c1ccc(C(C)(C)C)cc1)C(=O)NC1CCCCC1C (stereo not drawn)	2	0	-1	-2	-18	3	x	x
CC1(C)CC(=O)c2cc(O)ccc2O1	6	2	0	2	-7	-1	x	x
CSc1nc(SC(C)C(=O)O)c2c3c(sc2n1)COC(C)(C)C3 (stereo not drawn)	1	0	9.0*	2	-2	-2	21*	30*
CCn1c(=O)cc(N2CCN(c3cccc(C(F)(F)F)c3)CC2)[nH]c1=O	-5	x	x	x	x	x	x	x
CCOC(=O)C1=CCN(S(=O)(=O)c2ccc([N+](=O)[O-])cc2)C1c1ccc(C)cc1 (stereo not drawn)	-1	1	-3	x	x	x	x	x
CC(C)c1ccc(N(CC(=O)NCc2ccc(F)cc2)C(=O)c2snc(C(N)=O)c2N)cc1	3	-1	11*	1	4	0	18*	23*
Cc1cccc(-c2nsc(SCC(=O)Nc3nccs3)n2)c1	8	0	10*	5	8	0	9.2*	12*
COc1ccc2c(-c3ccccc3)cc(SCC(=O)NC3CCS(=O)(=O)C3)nc2c1 (stereo not drawn)	8	-1	22*	0	3	4	16*	19*
CCOC(=O)N1CCC(NC(=O)c2cc(-c3ccc(OC)cc3)nc3ccccc23)CC1	6	-35	9.5*	-7	31	4	8	11*
